Consider 23 compounds from PubChem BioAssay (Tox21).

Assay [1] in a line: qHTS assay to identify small molecule agonists of the vitamin D receptor (VDR) signaling pathway - cell viability counter screen (AID 743224). Also: nearly all actives have a fitted effect of over 50% in size. Also: potency is read from the fitted curve at half-maximal effect. As to activity change, negative = cytotoxicity: % is scaled to controls: 0 for no effect and ±100 for the full control effect. In a few lines: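 Cells: VDR-bla, 2,000/well, settled 4 h. Treatment: compounds in DMSO, 16 h, 37C/5% CO2. Readout: CellTiter-Glo luminescence after 30 min RT.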
(Quantitative high-throughput screening tests each substance at several concentrations.)

Assay [2] in a line: qHTS assay to identify small molecule antagonists of the vitamin D receptor (VDR) signaling pathway - cell viability counter screen (AID 743225). Also: % is scaled to controls: 0 for no effect and ±100 for the full control effect; nearly all actives have a fitted effect of over 50% in size. The gist of the method: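 VDR-UAS-bla HEK 293T cells were plated and incubated 4 h at 37C, then dosed with compound plus 3 nM (final) 1-alpha,25-dihydroxyvitamin D3 for 16 h. After the 2 h beta-lactamase read, viability in the same wells was read as CellTiter-Glo luminescence after 30 min at room temperature.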

Assay [3] in a line: qHTS assay to identify small molecule agonists of the NFkB signaling pathway - cell viability counter screen (AID 1159515; calls by dose curve; also: nearly all actives have a fitted effect of over 55% in size; also: potency is read from the fitted curve at half-maximal effect; as to activity, negative = cytotoxic: % is scaled to controls: 0 for no effect and ±100 for the full control effect). In a few lines:
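Cells are seeded (2,000 NFkB-bla ME-180 per well), rested overnight, and dosed with DMSO-dissolved compounds for 5 hr at 37 C. Viability is then read by CellTiter-Glo luminescence after 30 min at room temperature.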

The nature of assay [4]: qHTS assay to identify small molecule agonists of the endoplasmic reticulum stress response signaling pathway (AID 1159516; active = well fitted activation curve with a large enough effect in the signal ratio in the repeat runs, not every such curve was filed as active; the % refers to the signal ratio; also: potency is read from the fitted curve at half-maximal effect). The gist of the method:
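Cells are seeded at 1,500 per well and incubated overnight. Compounds in DMSO are added for 5 hr at 37 C, then beta-lactamase FRET substrate for 2 hr at room temperature, and fluorescence at 460 and 530 nm is measured.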

Assay [5] in a line: qHTS assay to identify small molecule antagonists of the retinoid-related orphan receptor gamma (ROR-gamma) signaling pathway - cell viability counter screen (AID 1159520). Also: % is scaled to controls: 0 for no effect and ±100 for the full control effect; nearly all actives have a fitted effect of over 50% in size. The gist of the method: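 Cytotoxicity was read from cellular ATP (CellTiter-Glo luminescence) after 16 hr at 37 C with 1 uM doxycycline induction. The inducer was added 2 hr after compound transfer to Tet-on ROR gamma CHO cells.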

Assay [6] is described as follows: qHTS assay to identify small molecule agonists of the AP-1 signaling pathway - cell viability counter screen (AID 1159525; calls by dose curve; also: nearly all actives have a fitted effect of over 55% in size; also: potency is read from the fitted curve at half-maximal effect). The gist of the method:
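Intracellular ATP by Cell Titer Glo luminescence (30 min, RT) in the same ME-180 AP-1-bla wells after the 5 h compound exposure at 37 °C. Normalised to tetra n-octyl ammonium bromide and DMSO controls.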

Assay [7] can be described thus: qHTS assay to identify small molecule agonists of the RXR signaling pathway - cell viability counter screen (AID 1159529). Also: nearly all actives have a fitted effect of over 50% in size. Also: potency is read from the fitted curve at half-maximal effect. As to activity change, negative = cytotoxicity: % is scaled to controls: 0 for no effect and ±100 for the full control effect. The gist of the method: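 RXR-alpha-UAS-bla HEK 293T cells in medium with 2% charcoal-stripped FBS were pre-incubated 5 hr, then compound-treated 16 hr at 37 C. Viability was read by CellTiter-Glo luminescence in the same wells as the beta-lactamase assay, with tetraoctyl ammonium bromide as positive control.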

Assay [8] can be described thus: qHTS assay to identify small molecule antagonists of the retinoid acid receptor (RAR) signaling pathway - cell viability counter screen (AID 1159551). Also: nearly all actives have a fitted effect of over 35% in size. Also: potency is read from the fitted curve at half-maximal effect. As to activity change, negative = cytotoxicity: % is scaled to controls: 0 for no effect and ±100 for the full control effect. In a few lines: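 Cells (C3RL4) are plated, incubated overnight, dosed with compound in DMSO, then given retinol at 1 uM final. After 6 h at 37 C, CellTiter-Glo is added and luminescence read following 30 min at room temperature.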

A short description of assay [9]: qHTS assay to identify small molecule antagonists of the retinoic acid receptor (RAR) signaling pathway (AID 1159552; also: nearly all actives have a fitted effect of over 50% in size; also: potency is read from the fitted curve at half-maximal effect). The gist of the method: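 Retinol signaling pathway inhibitors screened in C3RL4 RARE-luciferase reporter cells seeded overnight at 37 C, then compounds added with 1 uM (final) retinol as pathway substrate. After 6 hr at 37 C, luciferase luminescence read after 30 min at room temperature.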

Assay [10] can be described thus: qHTS assay to identify small molecule agonists of the retinoic acid receptor (RAR) signaling pathway (AID 1159553). Also: potency is read from the fitted curve at half-maximal effect. The note with it: C3RL4 RARE luciferase reporter, agonist, 6 h; activation: at 73.3 µM (top of the series) unless noted. The gist of the method:
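Seed C3RL4 reporter cells at 1,000 per well and incubate overnight at 37 C. Add compounds in DMSO, incubate 6 hr. Add luciferase reagent, wait 30 min at room temperature, read luminescence.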

For assay [11], the target named is Nuclear receptor ROR-gamma (Homo sapiens) (UniProt P51449). The assay can be described thus: qHTS assay to identify small molecule antagonists of the retinoid-related orphan receptor gamma (ROR-gamma) signaling pathway (AID 1159521; also: nearly all actives have a fitted effect of over 50% in size; also: potency is read from the fitted curve at half-maximal effect). The gist of the method: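 Tet-on ROR-gamma CHO cells with ROR response element-luciferase reporter; compounds added 2 hr before 1 uM doxycycline induction, then 16 hr at 37 C. Antagonism scored as decreased ONE-Glo luminescence.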

The nature of assay [12]: qHTS assay to identify small molecule agonists of the AP-1 signaling pathway (AID 1159526; calls by dose curve; also: potency is read from the fitted curve at half-maximal effect).
Assay [13] deals with Retinoic acid receptor RXR-alpha (Homo sapiens) (UniProt P19793). Put plainly: qHTS assay to identify small molecule agonists of the RXR signaling pathway (AID 1159527; calls by dose curve; also: % is scaled to controls: 0 for no effect and ±100 for the full control effect; nearly all actives have a fitted effect of over 35% in size). The gist of the method: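 GeneBLAzer RXR-alpha-UAS-bla HEK 293T cells in 2% charcoal-stripped FBS medium were exposed to compounds for 16 hr at 37 C in agonist mode. Beta-lactamase reporter read as 460/530 nm FRET ratio after 2 hr substrate loading.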

Inconclusive results are not listed. Unmarked numbers belong to inactive results. The source made the active and inactive calls. Unless noted, calls follow the shape of the dose curve; as a rule, active = well fitted curve in the direction sought with a large enough effect in the repeat runs; inconclusive = weak or mixed curves; inactive = no such curve, though single readings can be large; an effect the other way counts as inactive or inconclusive.

Chain of Retinoic acid receptor RXR-alpha (Homo sapiens) (P19793 whole entry, looked up): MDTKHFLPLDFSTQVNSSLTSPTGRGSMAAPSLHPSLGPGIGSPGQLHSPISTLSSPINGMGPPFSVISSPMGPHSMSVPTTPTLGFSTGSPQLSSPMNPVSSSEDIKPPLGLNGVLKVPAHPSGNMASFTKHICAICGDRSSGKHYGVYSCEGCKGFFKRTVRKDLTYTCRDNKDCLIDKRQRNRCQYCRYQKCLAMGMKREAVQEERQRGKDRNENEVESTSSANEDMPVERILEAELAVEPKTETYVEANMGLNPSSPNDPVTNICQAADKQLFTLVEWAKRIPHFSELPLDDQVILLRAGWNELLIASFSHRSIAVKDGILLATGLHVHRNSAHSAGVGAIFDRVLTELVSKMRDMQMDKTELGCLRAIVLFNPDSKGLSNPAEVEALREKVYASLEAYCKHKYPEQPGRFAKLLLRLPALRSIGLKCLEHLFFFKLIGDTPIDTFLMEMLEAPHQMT

As to `O=S(=O)(O)c1ccc(Nc2nc(Nc3ccc(/C=C/c4ccc(Nc5nc(Nc6ccc(S(=O)(=O)O)cc6)nc(N(CCO)CCO)n5)cc4S(=O)(=O)O)c(S(=O)(=O)O)c3)nc(N(CCO)CCO)n2)cc1`, the Potency entry in assay [1], in assay [2], in [3], in [5], in assay [6] and in assay [7] was “inactive” in each case. Besides, the Potency result in assay [8], in assay [9] and in assay [10] was “inactive” in each case. Moreover, the Potency in assay [4] is 37.1 µM (active).

For `Cc1ccc(O)c(N)c1`, the Potency in [1] is 19.5 µM (active); in assay [12], 55 µM (active); in assay [10] it was 21.7 µM (active). Further, the Potency result in assay [2], in assay [3], in [4], in [5], in [11] and in assay [6] was “inactive” in each case. In addition, the Potency result in assay [7], in assay [8] and in [9] was “inactive” throughout.

Regarding `CN(C)C(=O)COC(=O)Cc1ccc(OC(=O)c2ccc(N=C(N)N)cc2)cc1`, the Potency entry in [2], in [3], in assay [4], in assay [5], in [6] and in [12] was “inactive” each time. In addition, the Potency entry in assay [13], in [7] and in [8] was “inactive” in each case.

With `CCCCCCOC(=O)C(C)CC` (stereo not given), the Potency result in assay [1], in [2], in assay [3], in [4], in assay [5] and in [11] was “inactive” throughout. Also, the Potency entry in assay [6], in [12], in [7], in assay [8], in assay [9] and in assay [10] was “inactive” each time.

Regarding `CCc1cccc(CC)c1NC(=O)CN(CC(=O)O)CC(=O)O`, the Potency result in assay [2], in assay [3], in [4], in assay [5], in assay [11] and in assay [6] was “inactive” each time. The Potency result in assay [12], in [7], in assay [8], in assay [9] and in [10] was “inactive” each time.

On to `CCC(=O)OC(=O)CC`, for which the Potency result in assay [1], in assay [2], in [3], in [4], in assay [5] and in [11] was “inactive” in each case. For the same compound, the Potency result in [6], in assay [12], in assay [8], in assay [9] and in assay [10] was “inactive” throughout.

On to `CCCCNS(=O)(=O)c1ccc(C)cc1`, for which the Potency entry in [1], in assay [2], in assay [3], in assay [4], in [5] and in [6] was “inactive” each time. For the same compound, the Potency result in assay [12], in [7], in assay [8], in assay [9] and in [10] was “inactive” each time.

Regarding `CC(C)(C)NSc1nc2ccccc2s1`, the Potency entry in assay [1], in [2], in assay [3], in assay [4], in assay [5] and in assay [11] was “inactive” in each case. Also, the Potency entry in assay [6], in [7], in assay [8] and in [9] was “inactive” in each case. Further, the activation in assay [10] was 7.05% [at 94.8 µM] (active).

Take `CCc1oc2ccccc2c1C(=O)c1cc(I)c(O)c(I)c1`: the Potency result in assay [3], in assay [4], in assay [5], in [6], in assay [8] and in assay [9] was “inactive” in each case. In addition, the Potency entry in assay [10] is “inactive”. The Potency in assay [11] is 11.9 µM (active).

`O=C(O)c1cc(O)c2ccccc2c1O`: the Potency in assay [1] is 38.9 µM (active); in assay [3], 21.9 µM (active); in assay [11] it was 13.7 µM (active); in assay [6], 4.9 µM (active); in [7] it was 30.9 µM (active); in assay [8] it was 61.1 µM (active). Besides, the Potency in [9] is 68.6 µM (active). Besides, in assay [4], the Potency entry was “inactive”.

Consider `COC(=O)c1ccccc1C`, for which the Potency result in assay [1], in assay [2], in assay [3], in [4], in assay [11] and in assay [6] was “inactive” in each case. Further, the Potency result in assay [12], in [7], in [8], in [9] and in assay [10] was “inactive” each time.

In the case of `Cc1c(C)c([N+](=O)[O-])c(C(C)(C)C)c([N+](=O)[O-])c1C`, the Potency entry in assay [3], in assay [4], in [11], in assay [6], in assay [12] and in assay [8] was “inactive” throughout. For the same compound, the Potency entry in [9] and in assay [10] was “inactive” in each case. Moreover, the Potency in assay [7] was 43.6 µM (active).

For the compound `FC(F)(F)c1cccc(Cl)c1`, the Potency result in assay [1], in assay [3], in assay [4], in assay [6], in assay [12] and in [13] was “inactive” throughout. Also, the Potency entry in assay [7], in assay [8], in assay [9] and in assay [10] was “inactive” throughout.

Take `O=C(O)O`: the activity, negative = cytotoxic in assay [3] is -3.19% [at 6.95 µM]. Moreover, in assay [4], the activation was -2.74% [at 6.95 µM]. Moreover, in assay [11], the Potency was 2.96 µM (active). Further, the viability change, negative = cytotoxic in [6] was -29.9% [at 6.97 µM]. In addition, the activity change, negative = cytotoxicity in assay [8] is 2.76% [at 8.39 µM]. Besides, the activity, negative = inhibition in assay [9] is -54.8% [at 8.39 µM].

As to `CCCCCCCC/C=C\CCCCCCCCN`, the Potency entry in assay [3], in [4], in assay [11], in [6], in assay [12] and in [13] was “inactive” each time. For the same compound, in [7], the Potency entry was “inactive”.

As to `CC[N+](CC)(CC)CCOC(=O)C(C1CCCC1)C1CCCC1`, the Potency result in [1], in [2], in assay [3], in [4], in assay [6] and in [12] was “inactive” throughout. Besides, the Potency entry in assay [13], in assay [7], in assay [8] and in [10] was “inactive” each time.

For `CCCCCCCCCCCCOC(=O)c1ccc(O)cc1`, the Potency entry in [2], in assay [3], in assay [4], in assay [11], in [13] and in [7] was “inactive” each time. In assay [8], the Potency result is “inactive”. Further, the Potency in assay [6] was 55.4 µM (active).

On to `Nc1ccc(Oc2ccc(Cl)cc2)cc1`, for which the Potency result in assay [1], in assay [2], in assay [3], in assay [4], in [11] and in assay [6] was “inactive” each time. Also, the Potency entry in [12], in assay [7], in [8] and in [9] was “inactive” each time.

`Cc1cccc(C)c1NC(=O)c1ccc(N)cc1`: the Potency result in [2], in assay [3], in assay [4], in [11], in [6] and in assay [12] was “inactive” throughout. The Potency result in assay [13], in assay [7] and in [8] was “inactive” each time.

Take `O=C(O)c1ccc2cc(C(=O)O)ccc2c1`: the Potency entry in assay [1], in [2], in [3], in [4], in [6] and in assay [12] was “inactive” each time. Also, the Potency entry in assay [7], in [8], in assay [9] and in [10] was “inactive” in each case.

Regarding `C=Cc1cccc(C)c1`, the Potency result in [1], in [2], in assay [3], in assay [4], in [11] and in assay [6] was “inactive” each time. The Potency entry in assay [12], in assay [7], in assay [8], in assay [9] and in assay [10] was “inactive” in each case.

Turning to `CCCCCCCCCCOC(=O)c1ccccc1C(=O)OCCCCCCCC`, the Potency entry in assay [1], in assay [2], in assay [3], in assay [4], in assay [11] and in assay [6] was “inactive” each time. Also, the Potency entry in assay [12], in assay [13], in [7] and in assay [8] was “inactive” each time.

With `O=C(/C=C/c1ccc(O)c(O)c1)O[C@@H](C(=O)O)[C@@H](OC(=O)/C=C/c1ccc(O)c(O)c1)C(=O)O`, the Potency entry in assay [1], in assay [3], in assay [4], in assay [11], in assay [6] and in [12] was “inactive” in each case. Moreover, the Potency result in assay [13], in assay [7], in [8], in assay [9] and in [10] was “inactive” each time.
